Only some compounds are listed: those with a hit (about 7.5% of all), similar ones and a draw of the others.
ELG1 genotoxic: qHTS screen for small molecules that induce genotoxicity in human embryonic kidney (HEK293T) cells expressing luciferase-tagged ELG1. HEK293T ELG1-luciferase reporter, luminescence, 16 h. Potency, µM (titrated, usually from 46 µM), most hits filed as activators. 330,000 compounds, 1.3% hits; note: nearly all actives have a fitted effect of over 60% in size
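Reporter readout depends on ELG1 protein level, which increases with genetic stress. After 16 hr compound exposure at 37 °C, luciferase activity was quantified using ONE-Glo.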
FLuc modulator: qHTS profiling assay for firefly luciferase inhibitor/activator using purifed enzyme and Km concentrations of substrates (counterscreen for miR-21 project); purified FLuc, Km substrates, luminescence inhibition; Potency, µM (top dose mostly 57.5 µM), hits mostly inhibitors; 360,000 compounds, 6.9% hits; note: nearly all actives have a fitted effect of over 55% in size
Target sequence (P08659 whole entry, looked up): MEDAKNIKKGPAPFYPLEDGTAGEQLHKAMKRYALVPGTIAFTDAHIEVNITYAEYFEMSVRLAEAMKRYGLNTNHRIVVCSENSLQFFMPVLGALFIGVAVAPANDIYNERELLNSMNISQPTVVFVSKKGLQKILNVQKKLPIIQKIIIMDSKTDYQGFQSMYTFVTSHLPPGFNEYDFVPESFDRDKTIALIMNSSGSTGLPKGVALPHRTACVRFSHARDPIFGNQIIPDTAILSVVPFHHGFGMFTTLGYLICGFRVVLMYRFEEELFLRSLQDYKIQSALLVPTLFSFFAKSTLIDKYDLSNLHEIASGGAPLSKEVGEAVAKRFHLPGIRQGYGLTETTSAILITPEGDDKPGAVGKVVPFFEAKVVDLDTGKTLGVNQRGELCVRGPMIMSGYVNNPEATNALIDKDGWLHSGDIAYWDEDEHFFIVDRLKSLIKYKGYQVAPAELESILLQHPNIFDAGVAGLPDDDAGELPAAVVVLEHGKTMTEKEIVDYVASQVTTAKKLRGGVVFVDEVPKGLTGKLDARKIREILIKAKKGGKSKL
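Purified P. pyralis luciferase, 10 nM final, with Km-level 10 uM D-luciferin and 10 uM ATP in 50 mM Tris acetate pH 7.5, 10 mM Mg acetate, 0.01% Tween-20, 0.05% BSA; 6-point qHTS titration about 60 µM downward; luminescence read.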
SMN2 splice up: qHTS Assay for Enhancers of SMN2 Splice Variant Expression; HEK293 SMN2-luciferase splicing reporter, luminescence, 30-36 h; Potency, µM (top dose mostly 46.1 µM), actives largely listed as activators; 210,000 compounds, 2.8% hits; AID 1458, 2008; note: nearly all actives have a fitted effect of over 55% in size
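HEK293 cells carry an SMN2 […]–luciferase reporter in which exon 7 inclusion puts luciferase in frame. Cells were plated 10-12 h before compound addition, then incubated 30-36 h at 37C. ONE-Glo luminescence was read; sodium butyrate at 4.5 mM final served as control.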
NPC1 prom act: qHTS Assay for NPC1 Promoter Activators; AID 485313, 2010; Potency, µM (series often up to 9.22 µM), most hits filed as activators; Huh7 NPC1 promoter luciferase reporter, 24 h; 320,000 compounds, 2.4% hits; note: nearly all actives have a fitted effect of over 60% in size
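Huh7 cells stably carrying NPC1 promoter–luciferase, plated in Opti-MEM with 10% FBS for 2 h, were exposed to compound in DMSO for 24 h at 37 °C; luciferase reagent was added for 10 min and luminescence read.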
Rab9 promoter act: qHTS Assay for Rab9 Promoter Activators. Huh7 Rab9 promoter-luciferase reporter, luminescence, 24 h. Potency, µM (top dose mostly 9.22 µM), actives largely listed as activators. 320,000 compounds, 2.8% hits; note: nearly all actives have a fitted effect of over 60% in size
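Luciferase signal after 10 min detection reagent at ambient indicates Rab9 promoter upregulation; stably transfected Huh7 cells were treated 24 h with compound in DMSO at 37 °C, 5% CO2.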
Each line names hits and unclear results; the compound was inactive in the other large screens. Calls come from the whole dose curve; as a rule, active = well fitted curve in the direction sought with a large enough effect; inconclusive = small, poorly fitted or top-dose-only effect, or another doubt; inactive = no such curve, though single readings can be large; an effect the other way counts as inactive or inconclusive.

Cc1cc(-c2ccc(F)cc2)nc2cc(C(N)=O)nn12	none
CC(=O)Nc1ccc(N2C(=O)CSC2c2cccc([N+](=O)[O-])c2)cc1 (stereo not drawn)	none
COc1cc(NC(=O)c2ccc3c(c2)OCO3)c2ncccc2c1	FLuc modulator 1.9µM
COc1ccc(C(=S)N2CCC(C(N)=O)CC2)cc1Br	none
c1ccc(CSc2ncnc3sccc23)cc1	none
Cc1cc(C)n(CC(O)Cn2c3ccccc3c3ccccc32)n1 (stereo not drawn)	SMN2 splice up 13µM
Cc1ccccc1CN1CCN(c2ccc(S(=O)(=O)N3CCCC3)cn2)CC1	none (no result: SMN2 splice up)
O=C(Nc1ccc(-c2cn3ccccc3n2)cc1)c1cc(Br)ccc1O	none (no result: ELG1 genotoxic, FLuc modulator, NPC1 prom act, Rab9 promoter act)
Cn1c2ccccc2c(=O)c2cc(C#Cc3cccc(N)c3)ccc21	ELG1 genotoxic inconclusive, FLuc modulator 4.8µM (no result: SMN2 splice up)
NC(=O)C1CCN(c2nc(-c3ccc(C(F)(F)F)cc3)cs2)CC1	FLuc modulator 16.9µM (no result: ELG1 genotoxic, SMN2 splice up, NPC1 prom act, Rab9 promoter act)
O=C(Nc1ccc(Cl)cc1Cl)C1=Cc2ccccc2OC1	ELG1 genotoxic 2.1µM, FLuc modulator 1.9µM, SMN2 splice up inconclusive, NPC1 prom act 1.4µM, Rab9 promoter act 1µM
Cc1ccsc1/C=N/Nc1ccc(C(=O)O)cc1	ELG1 genotoxic inconclusive, FLuc modulator 0.27µM, NPC1 prom act inconclusive, Rab9 promoter act inconclusive (no result: SMN2 splice up)
COc1ccc(Cc2nc(C(=O)Nc3ccc(F)cc3)cs2)cc1	FLuc modulator inconclusive
CC(C)C(OC(=O)c1cc2c(s1)CCCCC2)C(=O)NC(N)=O (stereo not drawn)	FLuc modulator inconclusive
CCCN(CCC)CCCNC(=O)C1CCN(c2nc3ccc(CC)cc3s2)CC1	FLuc modulator 12µM (no result: ELG1 genotoxic, NPC1 prom act, Rab9 promoter act)
Cc1nc(SCC(=O)Nc2nc3ccccc3s2)n[nH]1	FLuc modulator inconclusive (no result: SMN2 splice up)
COc1ccc(-c2cc(C(=O)NCC3CCCO3)c3cc(C)ccc3n2)cc1 (stereo not drawn)	FLuc modulator 2.13µM, SMN2 splice up inconclusive
O=C(Nc1cccc(NC(=O)c2cccs2)c1)c1ccc2c(c1)OCCO2	FLuc modulator 7.6µM (no result: SMN2 splice up)
Cc1ccc(CNC(C)c2ccccc2)s1 (stereo not drawn)	none (no result: ELG1 genotoxic, NPC1 prom act, Rab9 promoter act)
CCOC(=O)c1ccc2[nH]c(C)cc(=O)c2c1	none
O=C1NC(c2cccs2)Nc2sc3c(c21)CCCC3 (stereo not drawn)	FLuc modulator 6.7µM, SMN2 splice up inconclusive, NPC1 prom act 2.8µM, Rab9 promoter act 3.5µM
COc1ccccc1CNC(=O)CCC(=O)N1Cc2ccccc2Oc2ncccc21	none (no result: ELG1 genotoxic, SMN2 splice up, NPC1 prom act, Rab9 promoter act)
O=C(Nc1ccccc1Br)c1ccc2nccnc2c1	FLuc modulator 6.7µM, NPC1 prom act 3.2µM, Rab9 promoter act 2µM (no result: SMN2 splice up)
C/C(=N/NC(=O)c1ccncc1)c1c[nH]c2ccccc12	none
Cc1ccc(C(=O)NCN2CCN(c3ccccc3)CC2)cc1	none (no result: SMN2 splice up)
CCCCC(=O)Nc1cc(C(=O)NCCc2ccccc2)ccc1Cl	ELG1 genotoxic inconclusive, SMN2 splice up 7.94µM, NPC1 prom act 2.24µM, Rab9 promoter act 2.51µM
COc1ccc2c(Cl)c(C(=O)NCC3CCCO3)sc2c1Cl (stereo not drawn)	none (no result: SMN2 splice up)
CC1=CC(=O)CC(C)(C)[C@]1(O)/C=C\C(C)=C\C(=O)O	none (no result: ELG1 genotoxic, FLuc modulator, NPC1 prom act, Rab9 promoter act)
COc1ccccc1CN1CCCC2(CCN(C(=O)c3cccc(F)c3)CC2)C1	none (no result: ELG1 genotoxic, FLuc modulator, NPC1 prom act, Rab9 promoter act)
C=CCN1c2ccccc2[C@]23C[C@@H](C(=O)OC)N(S(=O)(=O)c4ccc5c(c4)OCCN5C)C2=NC(C(=O)OC)=C(C(=O)OC)[C@H]13	none (no result: ELG1 genotoxic, FLuc modulator, NPC1 prom act, Rab9 promoter act)
COC(=O)C(Cc1c[nH]c2ccccc12)NC(=O)c1cccs1 (stereo not drawn)	FLuc modulator inconclusive (no result: SMN2 splice up)
Oc1cccc(/C=N/Nc2nn3cnnc3c3ccccc23)c1	FLuc modulator 8.5µM (no result: SMN2 splice up)
O=C(Nc1ccccc1)C(=O)c1c[nH]c2ccccc12	ELG1 genotoxic 0.92µM, FLuc modulator 1.69µM, NPC1 prom act 3.55µM, Rab9 promoter act 1.78µM (no result: SMN2 splice up)
O=C(CSc1nccc(=O)[nH]1)c1cc2ccccc2o1	FLuc modulator 15µM (no result: SMN2 splice up)
CCC(=O)N(C)CCc1cc2c(c(OC)c1/C=N/NC(=O)c1ccccc1O)OCO2	none
c1ccc2c(c1)NC1(CCCCC1)n1c-2nc2ccccc21	ELG1 genotoxic inconclusive, FLuc modulator 21.3µM, NPC1 prom act inconclusive
CC1CCC(NC(=O)CN2C(=O)NC(C)(C)C2=O)CC1 (stereo not drawn)	ELG1 genotoxic 0.12µM (no result: SMN2 splice up)
COCCN(C(=O)COC(=O)/C=C/c1nc2ccccc2s1)c1c(N)n(Cc2ccccc2)c(=O)[nH]c1=O	FLuc modulator 21.3µM (no result: SMN2 splice up)
COc1ccc(/C=N\NC(=O)c2cc3c(ccc4ccccc43)o2)cc1O	FLuc modulator 12µM (no result: SMN2 splice up)
CCOC(=O)c1ccc(NC(=O)Nc2ccc3c(c2)OCCO3)cc1	FLuc modulator 19µM
CC(=O)N1N=C(c2ccc(C)cc2)OC1c1ccc(Br)cc1 (stereo not drawn)	none (no result: SMN2 splice up)
O=C(COC(=O)CNS(=O)(=O)c1ccc(F)c(F)c1F)NCCc1ccccc1	ELG1 genotoxic inconclusive, FLuc modulator 5.36µM, NPC1 prom act inconclusive, Rab9 promoter act inconclusive (no result: SMN2 splice up)
Nc1c(-c2cccs2)cnn1-c1nc(-c2ccc(Cl)cc2Cl)cs1	FLuc modulator inconclusive
O=C(Nc1cc2c(cc1Cl)OCCO2)c1ccco1	FLuc modulator 19µM, SMN2 splice up 12.6µM, NPC1 prom act inconclusive, Rab9 promoter act inconclusive
